Screening data: PubChem, several laboratories
aSyn UTR inh: MLPCN primary screen, SNCA 5' untranslated region | actives 0.82% (n = 300,000) | inhibition, % (tested at 7.5 µM) | alpha-synuclein 5'UTR reporter, inhibitor activity; in the data active = inhibition above about 60%; inconclusive = no clear call, values can overlap the other calls;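 also: H4 neuroglioblastoma cells stably carrying SNCA 5'UTR luciferase fusion; 0% = DMSO wells and 100% = positive control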
APP transl inh: inhibitors of APP translation via 5'UTR reporter, primary screen, APP 5'UTR luciferase, SH-SY5Y cells; SH-SY5Y APP 5'UTR-luciferase reporter, luminescence; inhibition, % at 2 µM; actives 0.82% (n = 190,000);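 active = inhibition above a set limit, derived from the sample mean plus 3 SD, cut at about 45% in these data; inconclusive = one replicate passes the limit while the other fails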
KLF5 inhibitor: KLF5 expression inhibitors, primary screen, DLD-1 cells, luminescence; actives 0.23% (n = 290,000); DLD-1 KLF5 promoter-luciferase reporter; inhibition, % at 5 µM;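 active = inhibition above a per-plate limit of that plate's mean compound inhibition plus 3 SD, cut at about 60% in these data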;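 also: 0% = DMSO wells and 100% = LY294002 at 200 µM; higher means less KLF5 promoter-driven luciferase light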
Ba/F3 V617F tox: reduced viability of JAK2V617F-dependent Ba/F3 cells, primary screen, JAK2V617F inhibitor project, cell-based, Ba/F3 EpoR-JAK2V617F, luminescence. ATP luminescence. inhibition, % at 5.6 µM. actives 1.1% (n = 220,000);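 active = inhibition above the campaign mean plus 3 SD over all tested compounds, cut at about 24% in these data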;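 also: cytokine-independent growth of Ba/F3 cells driven by EpoR plus mutant JAK2; 0% = DMSO-treated cells and 100% = JAK inhibitor I control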
BaF3 parental: parental Ba/F3 cell viability inhibition, counter-screen for JAK2V617F inhibitor project, murine pro-B, CellTiter-Glo luminescence; actives 1.1% (n = 220,000); inhibition, % at 5.6 µM; CellTiter-Glo ATP luminescence; AID 1486, 2009;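 active = inhibition above a per-campaign cutoff, the mean inhibition of all tested compounds plus 3 SD, cut at about 27% in these data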;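 also: 0% = DMSO wells and 100% = JAK Inhibitor I control wells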
IEC-6 tox: cytotoxicity in IEC-6 intestinal epithelial cells, primary screen, cytotoxicity control for KLF5 inhibitor project, cell-based, luminescence; IEC-6 cytotoxicity, luminescence viability; inhibition, % at 5 µM; actives 0.78% (n = 290,000); AID 1825, 2009; in the data active = inhibition above about 22%;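 also: 0% = plate median of test compound wells and 100% = cytotoxic reference compound wells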
Starred values were filed as active, the others as inactive; ? = inconclusive; / = no result shown. This is a sample that favours compounds with a hit; in the whole collection about 2.1% have one here.

SMILES	aSyn UTR inh	APP transl inh	KLF5 inhibitor	Ba/F3 V617F tox	BaF3 parental	IEC-6 tox
CCOCCCn1c(=S)[nH]c2cc(C(=O)NCC(OC)OC)ccc2c1=O	18	-11	-5	2	9	-5
COc1ccc2[nH]c(=O)cc(C(=O)O)c2c1	-5	-17	-17	-2	2	5
CC(=O)Oc1ccc2c(=O)c(-c3nc4ccccc4s3)coc2c1	13	-196	-123	2	7	4
COc1ccc(OCc2cc(-c3ccc(Cl)cc3)no2)cc1	-32	6	3	-1	0	2
CC(=O)Nc1ccc(S(=O)(=O)N(C)c2ccccc2)cc1	17	-11	-32	-1	-1	0
CN(Cc1ccccc1)C(=O)COC(=O)COc1ccc(C#N)cc1	-1	/	-1	/	/	2
CCOC(=O)/C=c1\s/c(=C\c2c(OC)ccc3ccccc23)c(=O)n1CC(=O)NCC1CCCO1 (stereo unspecified)	71*	0	-6	-1	6	0
Cc1ccn2c(Nc3ccc4c(c3)OCO4)c(-c3ccccn3)nc2c1	-50	52*	-49	-3	4	-6
O=C(N/N=C/c1c[nH]c2ccccc12)c1cc(-c2ccc3ccccc3c2)n[nH]1	-37	88*	-122	9	13	2
O=C1C(C=NCc2ccncc2)=C(O)c2ccccc21	-4	-17	-45	-5	2	0
Cc1cccc(C)c1NC(=S)NC(C)(C)CO	-3	/	-20	2	4	-2
Cc1ccsc1C(=O)NCc1ccc(F)cc1	1	/	-14	/	/	-5
CN1CCc2c(sc3c2C(=O)NC(c2ccco2)N3)C1 (stereo unspecified)	-18	15	-8	-2	30*	8
CCn1c2ccccc2c2cc(NC(=O)CC(C)=O)ccc21	1	7	7	-1	6	6
CCCCCCCOC(=O)c1nc(Cl)c(Cl)c(N)c1Cl	-6	-22	-3	-3	5	-7
CC(=O)Nc1cccc(NC(=O)CSc2nc3c(c(=O)n(C)c(=O)n3C)n2C)c1	-10	/	2	/	/	-2
OC1(c2ccccc2)CN(c2ccccc2)C2=[N+]1CCS2 (stereo unspecified)	-33	-16	-35	35*	37*	5
O=C(NNC(=O)c1cccnc1SCc1cccc([N+](=O)[O-])c1)c1ccccn1	103*	72*	18	-2	9	5
CCOc1ccc(C(=O)Oc2ccc(NC(C)=O)cc2)cc1	80*	-5	-3	-6	-1	-2
CN1/C(=C/C=C(C#N)C#N)C(C)(C)c2ccccc21	-4	-6	1	-3	0	-1
COc1cc(/C=C(/C#N)c2ccc(F)cc2)ccc1Oc1ccc([N+](=O)[O-])cn1	29	10	-3	-5	5	-8
O=C(Nc1ccccc1C(=O)Nc1nnc(C(F)(F)F)s1)c1ccccc1Cl	13	/	-30	2	0	-2
CC1=CC(=C2C=CC(=O)C=C2)C=C(C)N1C	0	/	-15	73*	60*	-2
Cn1c(-c2cccc([N+](=O)[O-])c2)[n+](C)c2ccccc21	19	-1	1	58*	70*	3
CC1=NN(c2ccccc2)C(=O)/C1=C\c1cc(C)n(-c2ccccc2)c1C	-82	-50	-43	1	1	25*
SMILES	aSyn UTR inh	APP transl inh	KLF5 inhibitor	Ba/F3 V617F tox	BaF3 parental	IEC-6 tox
COc1ccc(N/C=C/C(=O)c2ccc(OC)c(OC)c2)cc1	-27	/	-13	0	-5	6
O=C(NC1CCCC1)C(c1ccccc1)N(C(=O)c1csnn1)c1ccccc1F (stereo unspecified)	6	/	-2	/	/	3
O=C(Nc1ccccc1)C1CCCN1S(=O)(=O)c1ccc(Br)cc1 (stereo unspecified)	-7	/	-24	/	/	-10
Cc1ccc(OCC(=O)c2cc(C)n(-c3ccccc3)c2C)c([N+](=O)[O-])n1	68*	29	-19	-1	6	9
COc1ccc(C2C3=C(CCCC3=O)Nc3nc(-c4cc(OC)c(OC)c(OC)c4)nn32)cc1OC (stereo unspecified)	-6	-3	-25	0	93*	1
COc1ccc2nc(-c3ccccc3)[nH]c2c1	-71	-178	-116	4	8	4
CC1CCC(NC(=O)CSc2nncs2)CC1 (stereo unspecified)	-9	/	/	/	/	/
COc1ccc(C2=Nn3c(nnc3-c3ccncc3)SC2)cc1	8	3	-14	-6	-1	3
O=C(Cc1ccc(-c2ccccc2)cc1)NCc1ccccc1	104*	93*	55	81*	81*	78*
C=CCn1c(SCC(=O)c2[nH]c(C)c(C(=O)OCC)c2C)nc2scc(-c3ccccc3)c2c1=O	?	6	-17	-2	2	2
Nc1ncc(-c2nnnn2-c2ccc(Cl)cc2)c(-c2ccc(Cl)cc2)n1	10	17	28	28*	32*	18
COc1ccc(-n2cc(-c3ccccc3)[n+]3c2CCCCC3)cc1	-13	5	-10	72*	59*	16
CCOc1cc(C(=O)N/N=C(\C)Cc2ccc(OC)cc2)cc(OCC)c1OCC	-2	86*	-3	-2	2	0
N#CC1=C2SCN(c3ccccc3)CN2C(=O)CC1c1ccccc1Cl (stereo unspecified)	-16	0	-13	2	39*	5
CN1CCN(C(c2ccc(C(F)(F)F)cc2)c2cc(Cl)c3cccnc3c2O)CC1 (stereo unspecified)	53	/	47	/	/	11
Nc1ccc(-c2nc3c(Cl)cc(N)cc3[nH]2)cc1	85*	63*	42	3	-5	8
C[N+](C)(C)CCN(Cc1ccc(Cl)cc1)c1ccccn1	6	0	-19	33*	29*	4
CC1=NN(c2ccc(C)c(C)c2)C(=O)/C1=C\C=C\c1ccc([N+](=O)[O-])o1	78*	95*	1	-2	0	-5
CC(C)CNc1nc(N)c([N+](=O)[O-])c(NCc2ccccc2)n1	77*	/	-26	/	/	-3
Cc1ccc(O)c(C2=NNC(c3ccc(Cl)cc3)C2)c1 (stereo unspecified)	-128	/	-44	-5	4	-10
C1=C2C[N+]3(CCCC3)CC2Cc2ccc3ccccc3c21 (stereo unspecified)	-1	12	-6	64*	55*	2
COc1ccccc1-c1ccc(SCc2cccc(C)c2)nn1	-14	-21	-18	61*	66*	4
Nc1ccc(C(=O)N/N=C/c2cn(Cc3cccc(F)c3)c3ccccc23)cc1	70*	/	-28	/	/	6
